Laboratory results from PubChem BioAssay (NCI).
This is part of a sample that, as a whole, favours compounds with a hit. Of some 83,000 tested, about 20% had one in any assay.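 Treatment: one concentration, 48 hours, 96-well format. Scoring: percent growth, with anything below 10 considered active.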 Values without a mark were called inactive. Activity calls are given as the source filed them.

Test system: TK-10 renal
Test: NCI-60 one-dose screen, 48 h (100 = growth as untreated, 0 = no growth, -100 = all killed)
Conditions: 10 µM unless noted
Protocol: Growth inhibition of the TK-10 human tumor cell line is measured as a screen for anti-cancer activity. Cells are grown in 96 well plates and exposed to the test compound for 48 hours. Compounds are tested at a single concentration, which is 10^-5 M for most compounds. The reported endpoint is percent growth (GI% or GIPRCNT), where numbers from 0 - 100% represent growth inhibition, and numbers from -100% - 0 represent cell death. For example, a value of 40 represents 60% growth inhibition. A value of 0 means no net growth occurred over the course of the experiment. A value of -40 indicates 40% of cells at the beginning of the experiment died by the end of the experiment. A value of -100 means all cells are dead at the end of the experiment.
NCI-60 Human Tumor Cell Lines Screen was performed using the standard one-dose NCI protocol, which is described in more detail at https://dtp.cancer.gov/discovery_development/nci-60/default.htm.
Compounds with GIPRCNT values below 10 were considered active. Activity score was based on GIPRCNT using the following formula: […]
Score is 0 for GIPRCNT values of 100 or above, 50 for GIPRCNT values of 0, and 100 for GIPRCNT values of -100.

Row | SMILES | growth
1 | COc1ccc(OC)c(C2OC(c3ccc4ccccc4c3O)=NN2C(C)=O)c1 (stereo not given) | 80.7%
2 | COc1ccc(S(=O)(=O)Nc2cc(/C=C\c3cc(OC)c(OC)c(OC)c3)cc(OC)c2OC)cc1 | 64.9%
3 | COc1cc(/C=N\NC(=O)CN2CCN(c3cc4c(cc3F)c(=O)c(C(=O)N/N=C/c3cc(OC)c(OC)c(OC)c3)cn4C3CC3)CC2)cc(OC)c1OC | 64.2%
4 | CCOC(=O)c1ccc2c(c1)c1c(C)c3cccnc3c(C)c1n2C | 87.8%
5 | CCOC(=O)c1cn2c3c(cccc3c1=O)C(=O)/C(=C/c1cccc(Cl)c1Cl)C2 | 100%
6 | CCCCCCN1CSC(=S)N(CCCCCC)C1 | 111%
7 | Cc1cc(N/N=C/c2nc(-c3ccc(Br)cc3)oc2C)c2cc(Br)ccc2n1 | 82%
8 | N=C(N)c1ccc(-c2ccc(-c3cncc4ccccc34)s2)cc1F | -91.2% (active)
9 | Cc1nc2ncccc2nc1Nc1ccc(S(=O)(=O)Nc2cncs2)cc1 | 101%
10 | COc1ccc(-c2[nH]nc(N)c2-c2cc(OC)c3c(c2)OCO3)cc1 | 84.8%
11 | O=C1NN(C(=O)c2ccc(Cl)cc2)C(c2ccccc2)=N/C1=C\c1ccc(F)cc1 | 109%
12 | CC(C)(C)n1cc(-c2ccnc(NCCCNS(=O)(=O)c3cccc(F)c3)c2)c(-c2cccc(O)c2)n1 | 97.9%
13 | CC(=O)OC[C@]12CC[C@H]3[C@@H](C[C@H]4O[C@]45CC=CC(=O)[C@]35C)[C@]1(O)CC[C@@]2(O)[C@@](C)(O)C1CC(C)=C(C)C(=O)O1 (stereo not given in full) | -55% (active)
14 | COc1cc(Nc2ncccc2C(=O)NCc2cn(Cc3cccc(Oc4ccccc4)c3)nn2)cc(OC)c1 | 70.4%
15 | COc1ccc(-c2ccc(C)n2-c2ccc(-c3nc4ccccc4s3)cc2)cc1 | 119%
16 | COc1c2occc2c(OC)c2c(=O)c(-c3cc(-c4ccc(F)cc4)c(C#N)c(N)n3)c(C)oc12 | 53.7%
17 | Clc1cccc(-c2cc(-c3ccc4c(c3)OCCO4)[nH]n2)c1 | 61% [25 µM]
18 | O=[N+]([O-])c1cccc(-c2nc3sccn3c2-c2ccnc(NCCCNS(=O)(=O)c3ccc(C(F)(F)F)cc3)n2)c1 | 73.6%
19 | COc1ccc2c(c1)[nH]c(=O)c1c3cc(OC)ccc3cn21 | 48.7%
20 | O=C(NNC(=O)N1c2ccccc2C=Cc2ccccc21)c1ccc2ccccc2c1 | 102%

Row | SMILES | growth
21 | COc1cccc(/C=C/C(=O)Nc2cc(OC)c3c(c2)OCO3)c1 | 98.4%
22 | NC(=O)CCCN1C/C(=C\c2ccccc2)C(=O)c2ccccc21 | 95%
23 | COc1ccc(C2CC(c3ccc(OC)cc3OC)=NN2c2ccc(S(N)(=O)=O)cc2)cc1 (stereo not given) | 105%
24 | CN(C)CCCN(c1nc(C(Cl)(Cl)Cl)ns1)c1nc(C(Cl)(Cl)Cl)ns1 | 63.5%
25 | CCCCCCCCN(CCCCCCCC)CCCCCCNc1cc(OC)cc2cccnc12 | 118%
26 | CC(C)CSc1nc(NN)c(C#N)c(-c2ccccc2)n1 | 110%
27 | CN1CCN(Cc2ccc(NC(=O)c3cncc(C#Cc4cnc(N)c5ccncc45)c3)cc2C(F)(F)F)CC1 | 48.6%
28 | O=c1[nH]c(NCc2ccccc2)nc2nc(Nc3ccc(NC(=S)Nc4ccccc4)cc3)nc(-c3ccc(O)cc3O)c12 | 134%
29 | O=[N+]([O-])c1cnc(Sc2ccncn2)s1 | 4.67% (active)
30 | O=C(O)C1CCCCN1c1nc(Cl)nc(Cl)n1 (stereo not given) | 103%
31 | C=C1c2nc3ccccc3n2C=C(c2ccc(Cl)cc2)N1Cc1ccccc1 | 119%
32 | Cn1ccc(Nc2nccc(Oc3ccc(C(=O)Nc4cccc(F)c4)c(Cl)c3)n2)c1 | 54.4%
33 | Cc1cc(C)n(-c2nnc3n2N=C(c2ccc(-c4ccccc4)cc2)CS3)n1 | 50.6%
34 | Cc1nc2ncccc2nc1Nc1ccc(S(=O)(=O)Nc2ccccn2)cc1 | 106%
35 | CCCCOc1ccc(/C=C2/SC(N3CCCC3)=NC2=O)cc1 | 103%
36 | COC1=C(OC)C(=O)C(CCCCCCCCCC[P+](c2ccccc2)(c2ccccc2)c2ccccc2)=C(C)C1=O | -56.7% (active)
37 | N=C(N)c1ccc(-c2cc(Cl)cc(Cl)c2)cn1 | 115%
38 | O=[N+]([O-])c1ccc(OCCCOc2ccccc2)cc1 | 97.5%
39 | C1=Cc2ccccc2N(c2nnc(-c3ccccc3)o2)c2ccccc21 | 114%
40 | C=CCn1c2ccccc2c2c3c(c4c5ccccc5n(CC=C)c4c21)C(=O)N(O)C3=O | 50.8%
